Measured values taken from ChEMBL document CHEMBL3988442, “University of Dundee, Small-Polar-MMV Screening Library” (2021).
For some assays here: Potency and affinity values are given separately.

How the values were obtained:
Set-up in all cases: scale not given: direction of the effect not stated beside the values
[1] = target: Protein translocase subunit SecA (Escherichia coli (strain K12)) (UniProt P10408); assay: Assay to Identify E. coli SecA ATPase Inhibitors; type: functional; settings: 30 µM
[2] = target: T1, Ubiquitin-activating enzyme e1, putative (Leishmania donovani (strain BPK282A1)) (UniProt E9BSI1); assay: Leishmania donovani Ubiquitin Activating Enzyme (LdE1); type: functional; settings: 30 µM
T1 sequence (whole entry): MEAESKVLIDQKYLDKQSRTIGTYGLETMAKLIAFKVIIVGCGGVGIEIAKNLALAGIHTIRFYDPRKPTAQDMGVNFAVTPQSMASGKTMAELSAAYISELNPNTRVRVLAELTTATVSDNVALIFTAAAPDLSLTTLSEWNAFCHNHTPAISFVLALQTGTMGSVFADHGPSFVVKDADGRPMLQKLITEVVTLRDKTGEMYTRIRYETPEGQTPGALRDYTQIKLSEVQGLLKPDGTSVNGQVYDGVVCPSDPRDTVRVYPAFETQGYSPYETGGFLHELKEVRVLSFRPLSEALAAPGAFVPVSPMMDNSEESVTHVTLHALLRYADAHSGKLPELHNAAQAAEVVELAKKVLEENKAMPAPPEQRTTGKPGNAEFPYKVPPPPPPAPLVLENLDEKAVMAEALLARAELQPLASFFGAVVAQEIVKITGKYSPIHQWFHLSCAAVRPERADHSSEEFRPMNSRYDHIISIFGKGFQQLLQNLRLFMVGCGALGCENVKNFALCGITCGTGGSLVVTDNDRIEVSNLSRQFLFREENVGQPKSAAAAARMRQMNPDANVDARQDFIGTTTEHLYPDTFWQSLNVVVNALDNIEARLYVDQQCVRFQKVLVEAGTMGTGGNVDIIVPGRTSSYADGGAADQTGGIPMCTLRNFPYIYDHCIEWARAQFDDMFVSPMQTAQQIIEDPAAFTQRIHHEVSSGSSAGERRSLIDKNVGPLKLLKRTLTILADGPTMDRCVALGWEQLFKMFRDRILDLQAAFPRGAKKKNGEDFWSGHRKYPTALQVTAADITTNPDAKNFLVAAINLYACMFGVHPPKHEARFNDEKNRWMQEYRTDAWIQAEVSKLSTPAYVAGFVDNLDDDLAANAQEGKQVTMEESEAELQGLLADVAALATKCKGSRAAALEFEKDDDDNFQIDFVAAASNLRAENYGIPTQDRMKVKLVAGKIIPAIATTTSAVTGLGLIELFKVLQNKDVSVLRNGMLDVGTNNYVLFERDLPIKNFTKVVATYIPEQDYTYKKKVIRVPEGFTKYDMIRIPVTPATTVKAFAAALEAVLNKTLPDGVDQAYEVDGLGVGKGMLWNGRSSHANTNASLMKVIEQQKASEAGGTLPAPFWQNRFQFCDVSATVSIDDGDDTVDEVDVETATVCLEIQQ

[3] = target: T2, Aspartate--tRNA(Asp/Asn) ligase (Mycobacterium tuberculosis (strain ATCC 25618 / H37Rv)) (UniProt P9WFW3); assay: Assay for Asp RNA synthetase-1 from Mycobacterium tuberculosis; type: functional; settings: 30 µM; further: in the data most compounds retested in dose-response had high values
T2 sequence (whole entry): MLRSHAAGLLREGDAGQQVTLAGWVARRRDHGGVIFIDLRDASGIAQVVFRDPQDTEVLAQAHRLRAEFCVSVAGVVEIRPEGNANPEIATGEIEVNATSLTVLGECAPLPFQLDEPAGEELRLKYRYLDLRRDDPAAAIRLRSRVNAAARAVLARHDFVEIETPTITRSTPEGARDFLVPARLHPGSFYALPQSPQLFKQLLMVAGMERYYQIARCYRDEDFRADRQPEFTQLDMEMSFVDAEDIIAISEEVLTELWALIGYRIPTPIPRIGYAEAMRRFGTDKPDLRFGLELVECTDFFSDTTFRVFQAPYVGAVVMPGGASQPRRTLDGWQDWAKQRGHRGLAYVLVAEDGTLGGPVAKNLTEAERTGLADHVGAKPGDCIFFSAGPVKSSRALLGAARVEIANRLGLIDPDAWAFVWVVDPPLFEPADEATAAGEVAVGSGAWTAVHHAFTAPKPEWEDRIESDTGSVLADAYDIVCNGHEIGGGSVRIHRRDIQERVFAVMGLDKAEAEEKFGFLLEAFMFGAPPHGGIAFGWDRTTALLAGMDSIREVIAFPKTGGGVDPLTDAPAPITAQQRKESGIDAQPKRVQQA

[4] = target: AMP-activated protein kinase, AMPK (Homo sapiens) (UniProt P54646+O43741+P54619+Q9UGJ0+Q9Y478+Q13131+Q9UGI9); assay: AMP-dependent Kinase enzyme assay. An in vitro enzyme assay that detects ADP turnover that is directly proportional to AMPK activity. This uses naive AMPK that is activated during the assay with MK-8722; type: functional; settings: 30 µM
[5] = target: Sialic acid-binding Ig-like lectin 9 (Homo sapiens) (UniProt Q9Y336); assay: Hs-Siglec9 ALPHAscreen SOP 20170721; settings: 10 µM
[6] = tested on: Trypanosoma cruzi; assay: Trypanosoma cruzi phosphomannomutase and mannose-1-phosphate guanylyltransferase assay; type: functional; settings: 10 µM
[7] = target: T3, Arginase-2, mitochondrial (Homo sapiens) (UniProt P78540); assay: in vitro enzyme assay to detect the production of urea directly proportional to the activity of Arginase II; type: functional; settings: 33.3 µM; further: in the data most compounds retested in dose-response had high values
T3 sequence (whole entry): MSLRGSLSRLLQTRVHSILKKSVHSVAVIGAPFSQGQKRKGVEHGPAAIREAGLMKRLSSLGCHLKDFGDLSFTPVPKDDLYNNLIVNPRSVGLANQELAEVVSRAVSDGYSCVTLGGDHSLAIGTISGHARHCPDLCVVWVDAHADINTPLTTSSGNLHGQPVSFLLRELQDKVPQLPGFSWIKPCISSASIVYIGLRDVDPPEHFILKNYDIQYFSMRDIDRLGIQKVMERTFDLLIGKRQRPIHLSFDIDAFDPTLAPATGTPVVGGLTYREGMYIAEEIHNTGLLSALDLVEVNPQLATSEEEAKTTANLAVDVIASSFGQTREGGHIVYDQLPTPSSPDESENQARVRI

[8] = target: T4, Proteasome subunit beta (Trypanosoma cruzi) (UniProt O96673); assay: Trypanosoma cruzi proteasome chymotrypsin-like activity (TcProtChymo) assay.; further: in the data most compounds retested in dose-response had high values; type: functional; settings: 9.37 µM
T4 sequence (whole entry): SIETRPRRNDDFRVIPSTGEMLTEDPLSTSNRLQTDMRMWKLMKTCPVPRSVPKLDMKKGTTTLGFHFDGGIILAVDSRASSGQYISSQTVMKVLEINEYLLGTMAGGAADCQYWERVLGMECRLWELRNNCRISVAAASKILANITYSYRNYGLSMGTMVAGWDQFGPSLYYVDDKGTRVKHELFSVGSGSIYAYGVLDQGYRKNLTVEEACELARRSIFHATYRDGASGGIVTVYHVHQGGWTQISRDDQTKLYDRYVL

[9] = organism: Homo sapiens; assay: To identify inhibition of the IFN signalling (Jak-Stat) pathway via expression of an eGFP reporter gene under the control of an IFN-stimulated response element (ISRE) containing MxA promoter.; type: functional; settings: 30 µM
[10] = target: Shiga toxin 2 (Escherichia coli O157:H7) (UniProt P09385+P09386); assay: E. coli 0.157:H7 Shiga Toxin SOP - stx2 screening assay; type: functional; settings: 30 µM
[11] = target: T5, Tyrosyl-tRNA synthetase, putative (Trypanosoma cruzi (strain CL Brener)) (UniProt Q4DSP6); assay: Trypanosoma cruzi tyrosyl tRNA synthetase (TcYRS) _High Tyrosine SOP; type: functional; settings: 30 µM; further: in the data most compounds retested in dose-response had high values
T5 sequence (whole entry): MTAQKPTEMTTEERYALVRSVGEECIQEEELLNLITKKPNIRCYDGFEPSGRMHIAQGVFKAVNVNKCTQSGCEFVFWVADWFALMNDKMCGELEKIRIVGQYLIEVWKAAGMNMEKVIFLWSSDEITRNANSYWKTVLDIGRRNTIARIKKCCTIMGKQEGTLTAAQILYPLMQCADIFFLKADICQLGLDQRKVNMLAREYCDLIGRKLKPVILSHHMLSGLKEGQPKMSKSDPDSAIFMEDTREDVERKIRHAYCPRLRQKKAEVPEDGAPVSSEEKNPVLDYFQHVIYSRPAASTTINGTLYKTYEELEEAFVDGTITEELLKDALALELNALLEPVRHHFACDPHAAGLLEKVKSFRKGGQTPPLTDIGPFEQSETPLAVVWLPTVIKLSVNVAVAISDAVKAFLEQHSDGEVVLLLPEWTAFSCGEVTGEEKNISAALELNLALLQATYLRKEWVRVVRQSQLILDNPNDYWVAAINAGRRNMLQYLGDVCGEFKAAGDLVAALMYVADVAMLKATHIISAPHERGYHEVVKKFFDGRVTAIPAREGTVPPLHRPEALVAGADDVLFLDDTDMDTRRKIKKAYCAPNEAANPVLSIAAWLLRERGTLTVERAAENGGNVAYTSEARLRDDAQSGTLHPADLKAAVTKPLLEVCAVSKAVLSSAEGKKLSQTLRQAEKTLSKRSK

[12] = target: T5, Tyrosyl-tRNA synthetase, putative (Trypanosoma cruzi (strain CL Brener)); assay: Trypanosoma cruzi tyrosyl tRNA synthetase (TcYRS) SOP; type: functional; settings: 30 µM
[13] = target: Chromo domain-containing protein 1 (Saccharomyces cerevisiae (strain ATCC 204508 / S288c) (Baker's yeast)) (UniProt P32657); assay: ScCHD-1 Enzyme Inhibition Assay; type: functional; settings: 30 µM; further: in the data most compounds retested in dose-response had high values
Chromo domain-containing protein 1 (Saccharomyces cerevisiae (strain ATCC 204508 / S288c) (Baker's yeast)), sequence (P32657 whole entry, the tested form may be a part): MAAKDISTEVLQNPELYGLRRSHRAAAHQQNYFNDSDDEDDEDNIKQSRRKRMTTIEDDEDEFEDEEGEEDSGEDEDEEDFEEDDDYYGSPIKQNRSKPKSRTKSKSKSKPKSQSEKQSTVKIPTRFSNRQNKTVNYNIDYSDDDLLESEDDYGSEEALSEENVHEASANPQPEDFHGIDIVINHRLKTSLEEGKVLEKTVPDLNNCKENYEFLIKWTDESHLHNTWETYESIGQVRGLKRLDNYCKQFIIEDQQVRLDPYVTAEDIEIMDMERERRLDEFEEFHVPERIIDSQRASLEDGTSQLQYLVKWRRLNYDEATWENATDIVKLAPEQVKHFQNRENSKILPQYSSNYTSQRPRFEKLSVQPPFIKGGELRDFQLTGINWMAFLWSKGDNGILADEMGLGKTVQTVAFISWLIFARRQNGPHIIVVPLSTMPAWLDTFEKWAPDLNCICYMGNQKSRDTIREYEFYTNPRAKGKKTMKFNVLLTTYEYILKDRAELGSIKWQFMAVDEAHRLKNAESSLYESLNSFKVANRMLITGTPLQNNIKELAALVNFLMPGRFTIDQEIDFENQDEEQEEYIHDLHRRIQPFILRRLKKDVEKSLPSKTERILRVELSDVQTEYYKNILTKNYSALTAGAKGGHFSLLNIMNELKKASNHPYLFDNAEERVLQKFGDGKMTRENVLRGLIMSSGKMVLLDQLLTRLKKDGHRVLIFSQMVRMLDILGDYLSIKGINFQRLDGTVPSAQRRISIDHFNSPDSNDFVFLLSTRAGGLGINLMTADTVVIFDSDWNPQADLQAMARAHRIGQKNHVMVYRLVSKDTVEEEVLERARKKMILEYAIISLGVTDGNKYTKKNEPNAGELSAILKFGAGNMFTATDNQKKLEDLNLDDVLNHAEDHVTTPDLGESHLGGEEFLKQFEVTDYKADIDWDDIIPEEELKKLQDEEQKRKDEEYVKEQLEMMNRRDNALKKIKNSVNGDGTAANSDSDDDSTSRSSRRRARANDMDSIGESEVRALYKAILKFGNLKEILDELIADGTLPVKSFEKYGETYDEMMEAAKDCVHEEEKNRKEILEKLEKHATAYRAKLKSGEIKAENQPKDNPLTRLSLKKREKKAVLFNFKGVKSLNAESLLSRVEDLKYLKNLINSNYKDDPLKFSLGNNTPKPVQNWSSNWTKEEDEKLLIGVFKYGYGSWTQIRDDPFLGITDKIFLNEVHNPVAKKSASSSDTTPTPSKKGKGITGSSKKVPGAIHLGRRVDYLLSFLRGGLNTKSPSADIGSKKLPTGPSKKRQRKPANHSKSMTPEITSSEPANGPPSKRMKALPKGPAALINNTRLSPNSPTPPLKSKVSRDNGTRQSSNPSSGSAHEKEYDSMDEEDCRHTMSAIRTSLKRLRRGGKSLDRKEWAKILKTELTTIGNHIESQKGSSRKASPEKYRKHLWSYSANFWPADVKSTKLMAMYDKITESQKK

Sialic acid-binding Ig-like lectin 9 (Homo sapiens), sequence (Q9Y336 whole entry): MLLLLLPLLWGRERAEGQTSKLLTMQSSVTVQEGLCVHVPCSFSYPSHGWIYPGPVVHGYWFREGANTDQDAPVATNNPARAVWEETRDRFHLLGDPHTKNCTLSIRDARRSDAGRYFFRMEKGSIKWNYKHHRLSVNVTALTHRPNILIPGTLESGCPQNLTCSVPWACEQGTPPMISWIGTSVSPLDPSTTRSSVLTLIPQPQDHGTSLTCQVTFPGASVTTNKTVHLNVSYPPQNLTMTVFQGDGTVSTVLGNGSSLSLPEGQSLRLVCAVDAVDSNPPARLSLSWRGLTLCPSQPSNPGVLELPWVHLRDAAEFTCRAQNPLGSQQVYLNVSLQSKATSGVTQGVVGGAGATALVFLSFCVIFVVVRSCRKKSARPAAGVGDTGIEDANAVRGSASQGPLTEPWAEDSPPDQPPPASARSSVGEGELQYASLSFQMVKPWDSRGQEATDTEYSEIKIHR
Protein translocase subunit SecA (Escherichia coli (strain K12)), sequence (P10408 whole entry): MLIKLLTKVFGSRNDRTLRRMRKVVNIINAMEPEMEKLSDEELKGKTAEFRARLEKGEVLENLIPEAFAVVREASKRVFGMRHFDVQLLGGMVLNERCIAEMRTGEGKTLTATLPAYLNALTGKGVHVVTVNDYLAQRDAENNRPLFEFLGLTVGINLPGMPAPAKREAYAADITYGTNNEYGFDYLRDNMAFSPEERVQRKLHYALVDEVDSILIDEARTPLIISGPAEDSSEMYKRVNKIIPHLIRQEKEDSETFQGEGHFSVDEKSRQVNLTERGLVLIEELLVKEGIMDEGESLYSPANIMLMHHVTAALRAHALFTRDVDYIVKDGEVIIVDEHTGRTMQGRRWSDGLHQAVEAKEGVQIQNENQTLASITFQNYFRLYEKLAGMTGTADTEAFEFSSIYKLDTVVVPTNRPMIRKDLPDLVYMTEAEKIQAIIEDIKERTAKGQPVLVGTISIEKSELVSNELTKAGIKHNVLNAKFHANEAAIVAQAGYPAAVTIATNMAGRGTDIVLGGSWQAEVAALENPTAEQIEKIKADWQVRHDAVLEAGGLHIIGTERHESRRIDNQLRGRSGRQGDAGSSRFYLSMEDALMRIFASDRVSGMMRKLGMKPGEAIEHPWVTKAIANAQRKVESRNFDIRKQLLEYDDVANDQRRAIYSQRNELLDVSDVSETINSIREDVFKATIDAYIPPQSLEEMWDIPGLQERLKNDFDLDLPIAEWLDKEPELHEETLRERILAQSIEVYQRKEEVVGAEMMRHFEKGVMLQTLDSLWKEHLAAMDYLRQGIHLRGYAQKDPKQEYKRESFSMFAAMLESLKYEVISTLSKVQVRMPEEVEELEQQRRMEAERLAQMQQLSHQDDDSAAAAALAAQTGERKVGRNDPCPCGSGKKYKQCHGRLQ

Structure (SMILES) | Percent Effect [1] | Percent Effect [2] | Percent Effect [3] | Percent Effect [4] | Percent Effect [5] | Percent Effect [6] | Percent Effect [7] | Percent Effect [8] | Percent Effect [9] | Percent Effect [10] | Percent Effect [11] | Percent Effect [12] | Percent Effect [13]
Cc1ncccc1OCC(=O)N1CCN[C@H]2CS(=O)(=O)C[C@H]21 | -6.4% | 10.8% | 7.97% | -4.66% | 0.713% | 0.489% | 4.71% | 14.2% | -4.73% | 11.7% | 9.68% | 18.5% | -1.55%
COCC(=O)NC(C)Cc1cccc(Br)c1 (stereo unspecified) | -8.66% | 13.2% | -1.17% | -9.62% | 6.28% | 10.3% | -0.383% | 9.19% | 12.7% | -16.5% | 7.35% | 19.5% | -12.4%
